In the library only some 6.6% were active in any assay of this set; here they are far more common.
HepG2 viability = qHTS for Inhibitors of TGF-b: Cytotox Counterscreen. HepG2 CAGA-GFP viability, ATP luminescence, 18 h. Potency, µM (top dose mostly 46.1 µM), most hits filed as cytotoxic. 410,000 tested, 0.76% active
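CellTiter-Glo luminescence gave cytotoxicity after 18 hours at 37 degrees C. The cells were HepG2 CAGA-GFP in 1% FBS DMEM, stimulated with 500 pg/mL TGF-beta after compound addition. %Activity was normalised to no-cell wells (complete cell-killing) and DMSO (no toxicity), and curves were fitted and classified.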
KB-3-1 tox = qHTS assay for MDR1-selective chemotherapeutics: Primary screen using the parental adenocarcinoma cell KB-3-1 | KB-3-1 viability, CellTiter-Glo ATP luminescence, 72 h | Potency, µM (top dose mostly 46.1 µM), hits mostly cytotoxic | 400,000 tested, 1.4% active | AID 1347075, 2019; also: nearly all actives have a fitted effect of over 60% in size
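Cytotoxicity in the drug-sensitive parental line KB-3-1 was scored as loss of CellTiter-Glo luminescence following 72 h incubation with compound. Values come from curve fitting of normalized concentration-response data.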
KB-V1 MDR tox = qHTS assay for MDR1-selective chemotherapeutics: Primary screen using the drug-selected MDR subline cells KB-V1; KB-V1 MDR cells viability, CellTiter-Glo, 72 h; 400,000 tested, 3.4% active; Potency, µM (top dose mostly 46.1 µM), hits mostly cytotoxic; also: nearly all actives have a fitted effect of over 60% in size
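Cells of the MDR subline KB-V1 are plated, dosed with compound at multiple concentrations, and incubated 72 h at 37 degrees C; CellTiter-Glo is then added and luminescence read after 10 min.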
TGFb inhibitor = qHTS for Inhibitors of TGF-b | HepG2 CAGA-GFP TGF-b/SMAD3 reporter, GFP fluorescence, 18 h; TGF-beta stimulated, 500 pg/mL final | Potency, µM (top dose mostly 46.1 µM), usual class: inhibitors | 410,000 tested, 1.2% active; also: nearly all actives have a fitted effect of over 65% in size
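Read-out: total well GFP (ex488/em500-530) summed from mean per-cell fluorescence. Cells: HEPG2 CAGA-GFP, 1% FBS DMEM, 18 h at 37 degrees C with 500 pg/mL final TGF-beta. Unstimulated wells served as the full-inhibition control; stimulated DMSO wells = 0%.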
HT1080 IDH1KD tx = qHTS for induction of synthetic lethality in tumor cells producing 2HG: qHTS for the HT-1080-IDH1KD cell line; HT-1080 IDH1 knockdown viability, ATP luminescence, 48 h; Potency, µM (doses to about 46.1 µM), usual class: cytotoxic; 360,000 tested, 2% active; AID 686971, 2013
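Cytotoxicity counter-line: IDH1KD HT-1080, 48 h, CellTiter-Glo. Curves classed by r2, magnitude and activity.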
HT1080NT lethal = qHTS for induction of synthetic lethality in tumor cells producing 2HG: qHTS for the HT-1080-NT fibrosarcoma cell line | HT-1080-NT fibrosarcoma viability, CellTiter-Glo ATP luminescence, 48 h | Potency, µM (series often up to 46.1 µM), actives largely listed as cytotoxic | 360,000 tested, 1.6% active;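 also: NT is the 2HG producing partner of a matched IDH1 knockdown line; nearly all actives have a fitted effect of over 55% in size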
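750 cells/well, RPMI + 5% FBS; 2 h settle, compound pin-transfer, 48 h at 37 degrees C. CellTiter-Glo 10 min RT, luminescence. Normalized to DMSO and media-only wells.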
Numbers stand for hits. Calls follow the shape of the dose curve; as a rule, active = well fitted curve in the direction sought with a large enough effect; inconclusive = small, poorly fitted or top-dose-only effect, or another doubt; inactive = no such curve, though single readings can be large; an effect the other way counts as inactive or inconclusive.

Cc1cc(C)c(C#N)c(OCC(=O)c2ccc(Br)cc2)n1 was read as HepG2 viability inactive, KB-3-1 tox inactive, KB-V1 MDR tox 5.8µM, TGFb inhibitor inactive, HT1080 IDH1KD tx inconclusive and HT1080NT lethal inactive.
Cc1ccc(C)c(Cn2c3ccccc3c3cnn(CC(=O)NC(C)c4ccccc4)c(=O)c32)c1 (stereo not given) was read as HepG2 viability inactive, KB-3-1 tox inactive, KB-V1 MDR tox inactive and TGFb inhibitor inactive.
For CN1C(=S)N(c2cccnc2)C(=O)/C1=C\c1ccc(N(C)C)cc1 the results were HepG2 viability inactive, KB-3-1 tox inactive, KB-V1 MDR tox inactive, TGFb inhibitor inconclusive, HT1080 IDH1KD tx inconclusive and HT1080NT lethal inconclusive.
Screening COc1cccc(N(CC(=O)N2CCC(C)CC2)S(=O)(=O)c2ccc(C)cc2)c1 returned HepG2 viability inactive, KB-3-1 tox inactive, KB-V1 MDR tox inactive and TGFb inhibitor inactive.
CCCC(=O)N/C(N)=N/c1nc(C)c2cc(C)ccc2n1 was read as HepG2 viability inactive, KB-3-1 tox 18.4µM, KB-V1 MDR tox inactive, TGFb inhibitor inactive, HT1080 IDH1KD tx inactive and HT1080NT lethal inactive.
For O=C(CC1C(=O)N(c2ccc(F)cc2)C(=O)N1Cc1ccc2c(c1)OCO2)Nc1ccc(Cl)cc1 (stereo not given) the results were HepG2 viability inactive, KB-3-1 tox inactive, KB-V1 MDR tox inactive and TGFb inhibitor inactive.
O=c1c2c(-c3cccs3)csc2ncn1/N=C/c1ccc(OC(F)F)cc1 was read as HepG2 viability inactive, KB-3-1 tox inactive, KB-V1 MDR tox 15µM, TGFb inhibitor inactive, HT1080 IDH1KD tx inactive and HT1080NT lethal inactive.
Screening Cc1nc(N2CCCC2)c2c(C(=O)Nc3ccc(C)c(Cl)c3)c(C)oc2n1 returned HepG2 viability inactive and TGFb inhibitor inactive.
`Cn1c(Cc2cccc3ccccc23)nnc1SCC(=O)N1CCN(c2ccccc2)CC1` gave HepG2 viability inactive, KB-3-1 tox inactive, KB-V1 MDR tox 15µM, TGFb inhibitor inconclusive, HT1080 IDH1KD tx inactive and HT1080NT lethal inactive.
Screening COc1ccc(NC(=O)C2Cc3c(-c4cccc(NC(C)=O)c4)ccnc3O2)cn1 (stereo not given) returned HepG2 viability inactive, KB-3-1 tox 4.61µM, KB-V1 MDR tox inactive, TGFb inhibitor inconclusive, HT1080 IDH1KD tx inconclusive and HT1080NT lethal inconclusive.
CCN(CC)C1CCCCC1NS(=O)(=O)c1ccc(Cl)cc1 (stereo not given) was read as HepG2 viability inactive, KB-3-1 tox inactive, KB-V1 MDR tox inactive, TGFb inhibitor inactive, HT1080 IDH1KD tx inactive and HT1080NT lethal inactive.
For CC(/C=C/c1ccc(N(C)C)cc1)=N\N=C1\NC(=O)CC(C(=O)Nc2ccccc2)S1 (stereo not given) the results were HepG2 viability inactive, KB-3-1 tox inactive, KB-V1 MDR tox inactive, TGFb inhibitor 15.8µM, HT1080 IDH1KD tx inconclusive and HT1080NT lethal inactive.
For COc1ccc(Cn2c(=O)c3oc4ccccc4c3n(Cc3ccccc3)c2=O)cc1 the results were HepG2 viability inactive and TGFb inhibitor inactive.
Screening Cc1nc2ccc(S(=O)(=O)N(CC(=O)Nc3cccc(Cl)c3)Cc3ccccc3)cc2s1 returned HepG2 viability inactive, KB-3-1 tox inactive, KB-V1 MDR tox inactive and TGFb inhibitor inconclusive.
COC(=O)Cc1cc(=O)[nH]c(Nc2nc3ccccc3o2)n1 was read as HepG2 viability inactive, KB-3-1 tox inactive, KB-V1 MDR tox inactive, TGFb inhibitor inactive, HT1080 IDH1KD tx inactive and HT1080NT lethal inactive.
Screening CN(C)c1ccc(/C=C/C(=O)Nc2cccc([S+](=O)([O-])Nc3ccccc3F)c2)cc1 returned KB-3-1 tox inactive and KB-V1 MDR tox inactive.
For COC(=O)c1c(Oc2ccc(Br)cc2)nnc(-c2ccccc2)c1-c1ccccc1 the results were HepG2 viability inactive, KB-3-1 tox inconclusive, KB-V1 MDR tox inconclusive and TGFb inhibitor inactive.
CC1(C)Cc2c(sc3nc(-c4ccccc4)n(N)c(=O)c23)CO1 was read as HepG2 viability inactive, KB-3-1 tox inactive, KB-V1 MDR tox inactive, TGFb inhibitor inactive, HT1080 IDH1KD tx inactive and HT1080NT lethal inactive.
`COCCCN1CCN(C2Cc3ccccc3Sc3ccc(Cl)cc32)CC1` (stereo not given) gave HepG2 viability inactive, KB-3-1 tox inconclusive, KB-V1 MDR tox inconclusive, TGFb inhibitor inconclusive, HT1080 IDH1KD tx inactive and HT1080NT lethal inactive.
For COc1ccc2nc3n(c(=O)c2c1)-c1ccc(Cl)cc1C(=O)NC3Cc1ccc(O)cc1 (stereo not given) the results were HepG2 viability inactive, KB-3-1 tox inactive, KB-V1 MDR tox inconclusive, TGFb inhibitor inactive, HT1080 IDH1KD tx inactive and HT1080NT lethal inactive.
`CC1(C(=O)NCc2ccccc2)Cc2c(-c3cccc(C(N)=O)c3)ccnc2O1` (stereo not given) gave HepG2 viability inactive, KB-3-1 tox 6.5µM, KB-V1 MDR tox inactive, TGFb inhibitor inactive, HT1080 IDH1KD tx inconclusive and HT1080NT lethal inconclusive.
Screening O=C(OCc1cn([C@@H]2C[C@H](c3ccc(Cl)cc3)N(C(=O)C3CCCCC3)C[C@H]2O)nn1)c1ccccc1 returned HepG2 viability inactive, KB-3-1 tox inactive, KB-V1 MDR tox inactive, TGFb inhibitor inconclusive, HT1080 IDH1KD tx inconclusive and HT1080NT lethal inactive.
`Cc1ccc(-n2c(=O)c3oc4ccccc4c3n(Cc3ccccc3)c2=O)cc1C` gave HepG2 viability inactive, KB-3-1 tox inactive, KB-V1 MDR tox inactive and TGFb inhibitor inactive.
CCCOC(=O)C1=C(C)NC2=C(C(=O)CCC2)C1c1cccs1 (stereo not given) was read as HepG2 viability inactive, KB-3-1 tox inactive, KB-V1 MDR tox 23µM, TGFb inhibitor inactive, HT1080 IDH1KD tx inactive and HT1080NT lethal inactive.
For O=C(Nc1c[nH]c(=O)[nH]c1=O)c1ccccc1Cl the results were HepG2 viability inactive, KB-3-1 tox inconclusive, KB-V1 MDR tox 16.4µM, TGFb inhibitor inactive, HT1080 IDH1KD tx inactive and HT1080NT lethal inactive.
For CCc1nc2ccc(C(=O)NCc3ccc(N(C)C)cc3)cc2nc1CC the results were HepG2 viability inactive, KB-3-1 tox inactive, KB-V1 MDR tox inactive and TGFb inhibitor inactive.
For CC1CCC(NC(=O)C2COc3ccccc3O2)CC1 (stereo not given) the results were HepG2 viability inactive, KB-3-1 tox inactive, KB-V1 MDR tox inactive, TGFb inhibitor inconclusive, HT1080 IDH1KD tx inactive and HT1080NT lethal inactive.
Screening O=C(NCCc1ccccc1Cl)c1ccc(Cn2c(=O)c3cccn3c3cccnc32)cc1 returned HepG2 viability 10µM and TGFb inhibitor inconclusive.
`CC(C)COc1cccc(C(=O)Nc2cc(S(=O)(=O)N3CCOCC3)ccc2N2CCCC2)c1` gave HepG2 viability inactive, KB-3-1 tox inactive, KB-V1 MDR tox 18µM, TGFb inhibitor inconclusive, HT1080 IDH1KD tx inactive and HT1080NT lethal inactive.
`Cc1cc(-c2ccccc2)nc2cc(C(=O)N(Cc3ccccc3)Cc3ccccc3)nn12` gave HepG2 viability inactive, KB-3-1 tox inconclusive, KB-V1 MDR tox inconclusive, TGFb inhibitor inconclusive, HT1080 IDH1KD tx 16.4µM and HT1080NT lethal inconclusive.
